The source of these data is the supplement of paper PMC10981050.

Structures can show the parent of a compound that is named as a salt.

For this assay, the system named is OCI-AML2. In words: cell viability relative to vehicle control; higher = less cytotoxic. As to conditions: 10 µM; SRSF2 genotype: P95H/wt. In a few lines:
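CRISPR-edited SRSF2 P95 mutant and isogenic wild-type clones of four leukaemia lines were screened against Selleck bioactive, kinase and epigenetic probe libraries, with identity-inconsistent compounds removed. Compounds were acoustically dispensed into 384-well plates at a single 10 µM dose, with 2000 cells in 50 µL medium per well. After 48 h, supernatant was removed and CellTiter-Glo luminescence was read. Viability was expressed as percent of the on-plate DMSO vehicle control, analysed in Genedata Screener.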
For `O=C(Nc1cccc(Cl)c1)Nc1ncc(CCNc2ncnc3ccsc23)s1` [SNS-314 Mesylate], the cell viability was 28.2%.
For `O=C(c1cn(Cc2cncn2Cc2ccc(Br)cc2)cc1-c1cccc2ccccc12)N1CCOCC1`, the cell viability was 25.7%.
Next, `COc1cc(N2CCN(C)CC2)ccc1Nc1nccc(-c2cn(C)c3cnccc23)n1`: 6.46%.
With `O=c1c(-c2ccc(O)cc2)coc2cc(O[C@@H]3O[C@H](CO)[C@@H](O)[C@H](O)[C@H]3O)ccc12` [Daidzin] the figure was 93.5%; with `COc1nc(C)cnc1NS(=O)(=O)c1cccnc1-c1ccc(-c2nnco2)cc1` [Zibotentan (ZD4054)], 102%; with `Nc1ccc(-c2cccc(C(=O)Nc3cnc4nc(N5CCOCC5)oc4c3)n2)cn1`, 103%.
With `C[C@@H]1CC[C@@]2(OC1)O[C@H]1C[C@H]3[C@@H]4CC=C5C[C@@H](O[C@@H]6O[C@H](CO)[C@@H](O)[C@H](O)[C@H]6O)CC[C@]5(C)[C@H]4CC[C@]3(C)[C@H]1[C@@H]2C` [Trillin] the figure was 88.3%; with `CCCC(C)NC(=O)c1ccc(Cl)c(Cl)c1` (stereo unspecified), 96%; with `C[C@@H]1C/C=C/C=C/C=C/C=C/[C@H](O[C@@H]2O[C@H](C)[C@@H](O)[C@H](N)[C@@H]2O)C[C@@H]2O[C@](O)(C[C@@H](O)C[C@H]3O[C@@H]3/C=C/C(=O)O1)C[C@H](O)[C@H]2C(=O)O` [Natamycin], 101%.
As for `CN1CCN(c2ccc(Nc3ncc4cc(C#N)c(=O)n(C5CCCC5)c4n3)cc2)CC1`, the cell viability amounted to 21.4%.
Next, `COc1ccc(-c2oc3c(CC=C(C)C)c(O[C@@H]4O[C@H](CO)[C@@H](O)[C@H](O)[C@H]4O)cc(O)c3c(=O)c2O[C@@H]2O[C@@H](C)[C@H](O)[C@@H](O)[C@H]2O[C@@H]2O[C@@H](C)[C@H](O)[C@@H](O)[C@H]2O)cc1` [Epmedin C]: 103%.
